# According to PubChem BioAssay AID743320 (Broad Institute, 2014):
# Measured potencies and affinities stand elsewhere. Activity calls are given as the source filed them.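 The calls were made as follows: active = signal drop whose fitted half-maximal potency is at most twice the top valid dose tested; inconclusive = flat curve inhibiting 30 to 70 percent, or a poor fit; inactive = the rest.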
# Biological target: Endoplasmic reticulum aminopeptidase 2 (Homo sapiens) (UniProt Q6P179)
# Assay: inhibition of ERAP2 arginine-AMC cleavage – biochemical, fluorescence plate reader, cherry-picked, set 2, selectivity assay for selective ERAP1 modulator project, dose response (AID 743320)
# Settings: recombinant ERAP2, Arg-AMC fluorescence, 1 h; series mostly up to 11 µM
# Chain of Endoplasmic reticulum aminopeptidase 2 (Homo sapiens) (Q6P179 whole entry, looked up): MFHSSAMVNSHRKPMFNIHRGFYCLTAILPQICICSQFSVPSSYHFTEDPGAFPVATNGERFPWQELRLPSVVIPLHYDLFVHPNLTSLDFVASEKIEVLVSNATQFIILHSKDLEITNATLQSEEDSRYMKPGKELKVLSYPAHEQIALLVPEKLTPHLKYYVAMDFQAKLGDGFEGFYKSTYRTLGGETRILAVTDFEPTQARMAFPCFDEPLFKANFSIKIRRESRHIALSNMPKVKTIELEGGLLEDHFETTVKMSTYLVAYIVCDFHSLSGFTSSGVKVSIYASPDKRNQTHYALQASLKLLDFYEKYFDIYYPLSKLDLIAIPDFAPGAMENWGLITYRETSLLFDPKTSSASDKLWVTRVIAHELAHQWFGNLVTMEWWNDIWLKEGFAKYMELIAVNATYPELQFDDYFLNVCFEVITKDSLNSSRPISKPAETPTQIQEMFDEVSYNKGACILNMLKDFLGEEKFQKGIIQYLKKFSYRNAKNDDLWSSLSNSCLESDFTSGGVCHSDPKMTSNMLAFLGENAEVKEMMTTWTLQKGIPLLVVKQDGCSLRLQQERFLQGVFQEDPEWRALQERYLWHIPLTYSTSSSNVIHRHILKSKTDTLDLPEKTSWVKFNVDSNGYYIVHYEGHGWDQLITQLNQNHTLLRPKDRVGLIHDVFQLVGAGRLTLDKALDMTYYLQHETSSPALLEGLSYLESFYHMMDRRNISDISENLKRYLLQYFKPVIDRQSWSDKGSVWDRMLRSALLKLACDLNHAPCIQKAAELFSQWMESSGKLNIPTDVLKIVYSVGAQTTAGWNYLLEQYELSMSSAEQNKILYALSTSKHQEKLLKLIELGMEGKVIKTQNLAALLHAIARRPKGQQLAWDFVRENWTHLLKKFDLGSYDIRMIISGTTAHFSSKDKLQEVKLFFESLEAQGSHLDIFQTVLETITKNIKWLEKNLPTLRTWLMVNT
row,SMILES,outcome
1,Cc1cc(=O)oc2cc(OCC(=O)N3CCN(C(C)c4ccccc4)CC3)c(Cl)cc12 (stereo not drawn),inactive
2,N#Cc1c(N2CCNCC2)nc(-c2ccco2)c2c1CCCC2,inactive
3,CCN(CCCl)c1cc(CN(C)C)cc(NC(=O)c2ccc(C(=O)Nc3cc(CN(C)C)cc(N(CC)CCCl)c3)cc2)c1,inactive
